# Screens (PubChem)
# A selection: hits, their analogues and other compounds. The true share with any hit is near 3.5%.
# BoNT-F LC inh: BoNT/F light chain protease inhibitors, primary screen, biochemical, flow cytometry, MLPCN library | Multiplex microsphere protease cleavage assay | hit rate 0.22% among 360,000 | inhibition, % at 10 µM; in the data active = inhibition above about 35%, passing the limit was not always enough; inconclusive = no clear call, values can overlap the other calls; also: plate controls were buffer without enzyme for full effect and enzyme alone for no effect
# BoNT-A LC inh2: BoNT/A light chain protease inhibitors, primary screen, biochemical, flow cytometry, MLPCN library; multiplex microsphere protease substrate cleavage; inhibition, % at 10 µM; hit rate 0.17% among 360,000; AID 588499, 2011; also: plate controls were buffer without enzyme for full effect and enzyme alone for no effect
# Anthrax LF inh2: Bacillus anthracis LF protease inhibitors, primary screen, biochemical, multiplex microsphere, MLPCN library. Lethal factor (Bacillus anthracis), P15917. inhibition, % at 10 µM. hit rate 0.12% among 360,000. multiplex microsphere protease cleavage assay; also: plate controls were buffer without enzyme for full effect and enzyme alone for no effect
# Autofluor counter: flagged as autofluorescent in microsphere protease counterscreen; compound autofluorescence counterscreen, microsphere flow cytometry; active compounds read high; fluorescence intensity (concentration not given with the values); hit rate 3.1% among 360,000; AID 624483; in the data active = fluorescence intensity above about 16000; inconclusive = no clear call, values can overlap the other calls
# The depositor's hits bear a star; ? = inconclusive. Rule as the data show it, unless noted: active = inhibition above about 30%; inconclusive = no clear call, values can overlap the other calls; inactive = below that.
SMILES,BoNT-F LC inh,BoNT-A LC inh2,Anthrax LF inh2,Autofluor counter
CNC(=O)c1cc(S(=O)(=O)N2CC(C)OC(C)C2)ccc1N1CCOCC1 (stereo not drawn),0,1,-1,5767
Cc1cccc(OCCCc2c(C)n[nH]c2C)c1,1,?,0,22053*
CC(C)Nc1cc(C(F)(F)F)nc(-c2ccccn2)n1,-5,-4,-3,20659*
Cc1ccc(Cl)cc1N1C(=O)CC(Sc2ccccc2N)C1=O (stereo not drawn),3,0,-2,3536
Cc1onc(-c2ccccc2Cl)c1C(=O)NCC(=O)O,0,0,-8,9391
Brc1ccc(CNCc2cccs2)cc1,-5,0,-1,2184
CC1(C)Cc2c(cnn2-c2ccccc2)C(NC(=O)CCc2ccc(=O)[nH]n2)C1 (stereo not drawn),-2,-2,1,6430
CCC(=O)c1cc2c(C)cc(=O)oc2c(C)c1OC,3,1,-2,22529*
Cc1cc2c(N=NC(=O)CCc3ccccc3)c(O)[nH]c2cc1Br,-27,-4,-3,1933
CC1CCCCN1C/C=C/c1ccccc1[N+](=O)[O-] (stereo not drawn),-1,-3,0,23342*
CCN(CC)CCN1C(=O)c2ccccc2NC1c1ccc(C)cc1 (stereo not drawn),2,?,-4,23099*
O=C(COc1ccccc1Br)NCc1ccccn1,1,0,-1,22895*
O=C(c1cc(Cl)cc(Cl)c1)N1CCOCC1,2,1,0,20304*
CN1C(=O)c2ccc(C(=O)NCc3ccco3)cc2C1=O,-1,-1,-4,6798
CN1C(=O)CC(=O)N(C)c2cc(S(=O)(=O)N(C)Cc3ccccc3)ccc21,1,0,0,6195
CCOC(=O)N1CCN(C(=O)CCc2ccc(S(=O)(=O)NCCc3ccccc3)cc2)CC1,5,2,-5,22791*
COc1ccc(CN(CCCN2CCOCC2)C(=O)Nc2ccccc2)cc1OC,-3,?,-7,22584*
CCN(CC)CC(=O)N1c2ccccc2CCc2ccc(NC(=O)c3cc(OC)c(OC)c(OC)c3)cc21,?,?,0,5360
Cc1cccc(N(C(=O)CS(=O)CC(=O)Nc2ccc3c(c2)OCO3)C(C)C(=O)NC2CCCC2)c1C (stereo not drawn),-5,-1,-8,4363
O=c1cc(-c2ccccc2)oc2cc(O)ccc12,-2,0,0,5681
O=C(O)CCSc1nc2ccccc2s1,1,2,-4,22416*
Cc1ccc(S(=O)(=O)NC(=NCC(=O)O)c2ccc(F)cc2)cc1,-8,-4,-1,25722*
O=C(Nc1ccc(N2CCOCC2)cc1)c1cccc(S(=O)(=O)N2CCCCCC2)c1,5,1,0,3868
O=C(O)c1ccc(Cl)c(NC(=O)C2CCCN2S(=O)(=O)c2cccc3nsnc23)c1 (stereo not drawn),0,0,-3,20420*
Cc1ccsc1CN1CCN(c2ccccn2)CC1,8,3,-2,21639*
SMILES,BoNT-F LC inh,BoNT-A LC inh2,Anthrax LF inh2,Autofluor counter
COc1cccc(-c2nnc3sc(-c4cccs4)nn23)c1,-8,0,4,8351
CCOC(=O)c1c(-c2cccs2)csc1NC(=O)c1ccncc1,4,-1,4,4274
Cc1cc2c(cc1C)NC(CC(=O)NCc1ccccc1)C(=O)N2 (stereo not drawn),2,2,2,23973*
CN(c1ccc(C(=O)NCc2ccc3c(c2)OCO3)cc1)S(C)(=O)=O,3,3,0,22044*
O=C1C2CC=C(Cl)CC2C(=O)N1CCC[n+]1ccccc1 (stereo not drawn),2,?,-1,19255*
CC(=O)/C(=N/Nc1ccccc1)N1CCOCC1,3,2,-2,22407*
CCCCC1(CC)C(=O)NC(=O)NC1=Nc1ccc(OC)cc1 (stereo not drawn),5,3,-1,21503*
CCN(CC)S(=O)(=O)c1cc(NC(=O)c2ccc3c(c2)NC(=O)C(C)S3)ccc1C (stereo not drawn),0,0,7,3564
O=C(COC(=O)c1cnccn1)NCc1ccccc1,-4,-1,1,20877*
CN(CC(=O)O)S(=O)(=O)c1cc(Cl)ccc1Cl,-12,-1,1,7073
O=C1NCCCCC1NS(=O)(=O)c1ccc(Cl)cc1 (stereo not drawn),6,-2,-2,3561
